The values below come from PubChem BioAssay AID1645838 (ICCB-Longwood Screening Facility, Harvard Medical School, 2021).

“And” between values parts separate entries of the source, which are not always exact repeats. Equal entries are not always repeated. About 100 (5%) of roughly 2,000 compounds were called active. Rule as the data show it: active = z-score above about 2; inactive = the rest. What follows is part of a selection rich in actives, with near analogues and random picks from the rest. Some compounds were tested as several samples or in several runs, with calls that do not always agree.

The experiment is described as follows: modulators of mitochondrial supercomplex assembly, cell-based, luminescence, Hoechst nuclei count (AID 1645838).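 As to all read-outs here: control cybrid cells.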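 As to z-score: higher means more mitochondrial supercomplex formation.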 Conditions: Cells, luminescence/Hoechst cell count ratio, supercomplex reporter; for z-score: stronger effect = higher value; for cell count: measured here: cell number, Hoechst nuclei count.
The mark [1] stands for this setting: library stock concentration (final well concentration not given) 46 uM.
Setting [2] is: library stock concentration (final well concentration not given) 278 uM.
Where [3] appears, read: library stock concentration (final well concentration not given) 1.67 mM.
[4] abbreviates: library stock concentration (final well concentration not given) 10 mM.
The mark [5] stands for this setting: library stock concentration (final well concentration not given) 80 uM.
Setting [6] is: library stock concentration (final well concentration not given) 400 uM.
The mark [7] stands for this setting: library stock concentration (final well concentration not given) 2 mM.

In the case of `CCCCC[C@@H](O)/C=C/[C@H]1[C@H](C/C=C\CCCC(=O)O)C(=O)C[C@@H]1O`, the z-score was -0.0856 (inactive) and the cell count was 5040.

Take `CCC(=O)NCC1CC1c1cccc2c1CCO2` (centres undefined): the z-score under setting [1] was 0.0958 (inactive), the z-score under setting [2] is 0.113 (inactive), the z-score under setting [3] is -0.0496 (inactive) and the z-score under setting [4] is -0.0795 (inactive). For the same compound, the cell count by setting is: under setting [1], 6660; under setting [2], 6440; under setting [3], 7030; under setting [4], 7060.

Regarding `O=c1cc(N2CCOCC2)oc2c(-c3cccc4c3sc3ccccc34)cccc12`, the z-score was -0.493 (inactive) and 0.0213 (inactive) under setting [5]; -0.14 (inactive) and 0.291 (inactive) under setting [6]; 1.89 (inactive) and 3.23 (active) under setting [7]; 0.374 (inactive) and 11.4 (active) under setting [4]. Moreover, the cell count runs as follows: under setting [5], 4940 and 6230; under setting [6], 4400 and 5530; under setting [7], 3070 and 3850; under setting [4], 4020 and 1970.

With `O=c1cc(N2CCOCC2)oc2c1ccc1ccccc12`, the z-score is, setting by setting: under setting [1], -0.263 (inactive); under setting [2], 0.075 (inactive); under setting [3], 0.0237 (inactive); under setting [4], -0.121 (inactive). The cell count reads like this: under setting [1], 6320; under setting [2], 6310; under setting [3], 6270; under setting [4], 6380.

For `O=c1cc(N2CCOCC2)oc2c(-c3ccccc3)cccc12`, the z-score is 0.00801 (inactive) and the cell count stood at 5270.

In the case of `C[C@@H](O)CCC[C@@H](O)/C=C/[C@@H]1[C@@H](CCCCCCC(=O)O)[C@@H](O)C[C@H]1O`, the z-score was -0.0165 (inactive) and the cell count stood at 5060.

For `NC(=O)c1ccc(-c2nc(-c3ccc4c(c3)OCO4)c(-c3ccccn3)[nH]2)cc1`, the z-score was -0.0341 (inactive) and the cell count worked out at 5380.

Take `NC(=O)c1ccc(-c2nc(-c3ccc4c(c3)OCCO4)c(-c3ccccn3)[nH]2)cc1`: the z-score was 0.107 (inactive) and the cell count was 5540.

As for `NC(=O)c1ccc2nc(-c3ccc(Oc4ccc(Cl)cc4)cc3)[nH]c2c1`, the z-score under setting [5] is 0.235 (inactive), the z-score under setting [6] was 0.636 (inactive), the z-score under setting [7] is 0.25 (inactive) and the z-score under setting [4] was 2.04 (active). The cell count by setting is: under setting [5], 4680; under setting [6], 4440; under setting [7], 4560; under setting [4], 3840.

With `CCCCCCCCCCCSCC(=O)O`, the z-score was -0.636 (inactive) and the cell count was 5540.

With `CCCCCC(=O)/C=C/C=O`, the z-score is 3.38 (active) and the cell count was determined as 4570.

In the case of `CCCCCC(O)/C=C/C=O` (centres undefined), the z-score was -0.635 (inactive) and the cell count worked out at 5350.

Take `CCCCCCCCCCCCCCCC(=O)NC(C)C`: the z-score is -0.641 (inactive) and the cell count worked out at 5670.

Regarding `CCCCCC/C=C\CCCCCCCC(=O)OCC`, the z-score was -0.872 (inactive) and the cell count was 5340.

As to `Cc1ccc(C)c(-n2sc3cc(F)ccc3c2=O)c1`, the z-score by setting is: under setting [1], -0.174 (inactive); under setting [2], -0.302 (inactive); under setting [3], -1.02 (inactive); under setting [4], 1.44 (inactive). Further, the cell count by setting is: under setting [1], 7370; under setting [2], 6230; under setting [3], 7150; under setting [4], 2660.

For the compound `CS(=O)(=O)N1CCc2c(-c3cnc(N)nc3)nc(N3CCOCC3)nc21`, the outcome (library stock 10 mM) was “inactive; censored for cell count”. Moreover, the z-score is, setting by setting: under setting [5], -0.156 (inactive); under setting [6], 0.294 (inactive); under setting [7], 1.97 (active). Besides, the cell count under setting [5] was 5660, the cell count under setting [6] worked out at 4440 and the cell count under setting [7] was determined as 2590.

`CC1=C(C(=O)Nc2ccccc2C)C(c2cccc([N+](=O)[O-])c2)C2=C(CCCC2=O)N1` (centres undefined): the z-score was 0.502 (inactive) under setting [5], 0.355 (inactive) under setting [6], -0.0592 (inactive) under setting [7] and 0.0886 (inactive) under setting [4]. In addition, the cell count under setting [5] was determined as 4870, the cell count under setting [6] stood at 4830, the cell count under setting [7] turned out to be 4490 and the cell count under setting [4] amounted to 4680.

For `CCCCCCCCCCCCCCCCC/C=C\C(=O)O`, the z-score was 0.0429 (inactive) and the cell count is 4620.

Turning to `CCCCCCCC/C=C\CCCCCCCC(=O)NCC`, the z-score is 0.358 (inactive) and the cell count was 5660.

For the compound `CCCCCCCC(=O)OC[C@H](CO)OC(=O)CCCCCCC`, the z-score is -0.0675 (inactive) and the cell count is 5320.

Take `CC(C)[C@H](C(=O)Nc1ccc(C(=O)NO)cc1)c1ccccc1`: the outcome is “inactive; censored for cell count”.

Consider `CCCCN(Cc1ccc(C(=O)NO)cc1)C(=O)Nc1ccccc1`, for which the z-score reads like this: under setting [5], -0.413 (inactive); under setting [6], -0.344 (inactive); under setting [7], 0.545 (inactive); under setting [4], 1.99 (active). In addition, the cell count by setting is: under setting [5], 5840; under setting [6], 5790; under setting [7], 4990; under setting [4], 3280.

On to `CCCCCc1ccc(C=CC(=O)Nc2ccccc2C(=O)O)cc1`, for which the z-score runs as follows: under setting [1], 0.0102 (inactive); under setting [2], -0.157 (inactive); under setting [3], -0.383 (inactive); under setting [4], -0.45 (inactive). For the same compound, the cell count stood at 6840 under setting [1], 6660 under setting [2], 6860 under setting [3] and 6620 under setting [4].

Turning to `CC(C)(C)CCN1C[C@@H]2C(CNC(=O)c3cc(Cl)cc(Cl)c3)[C@@H]2C1` (some centres undefined), the z-score reads like this: under setting [5], 0.249 (inactive); under setting [6], -0.0169 (inactive); under setting [7], -0.303 (inactive); under setting [4], -0.298 (inactive). Moreover, the cell count is 4670 under setting [5], 5180 under setting [6], 5270 under setting [7] and 4390 under setting [4].

`CCCCC[C@H](O)/C=C/[C@@H]1[C@H]2CC(CCCCC(=O)O)O[C@H]2C[C@H]1O` (some centres undefined): the z-score is -0.784 (inactive) and the cell count was 6080.

As for `O=C(NC(=O)c1c(F)cccc1Cl)NC1c2ccccc2-c2ccccc21`, the z-score is -0.18 (inactive) under setting [1], -0.113 (inactive) under setting [2], -0.216 (inactive) under setting [3] and -0.278 (inactive) under setting [4]. Further, the cell count under setting [1] worked out at 6490, the cell count under setting [2] is 6240, the cell count under setting [3] stood at 6190 and the cell count under setting [4] worked out at 5520.

In the case of `CC(C=CC1=C(C)CCCC1(C)C)=CC=CC(C)=CC(=O)O`, the z-score was -0.113 (inactive) under setting [1], -0.063 (inactive) under setting [2], -0.22 (inactive) under setting [3] and 0.0473 (inactive) under setting [4]. Moreover, the cell count under setting [1] came out at 5180, the cell count under setting [2] is 5150, the cell count under setting [3] was determined as 5430 and the cell count under setting [4] was found to be 4870.
